High-throughput results (PubChem)
KDM5B inhibitor = inhibitors of human KDM5B histone demethylase. Q9UGL1. KDM5B demethylase, FDH-coupled NADH fluorescence (FDH is formaldehyde dehydrogenase). Potency, µM (titrated, usually from 57.7 µM), usual class: inhibitors. 220,000 tested, 2.6% active. AID 1347165; active means well fitted inhibition curve with a large enough effect; further: nearly all actives have a fitted effect of over 70% in size
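Coupled FDH/NAD⁺ fluorescence readout. KDM5BΔAP 200 nM final; compound titration, 10 min RT preincubation; substrate mix 12.5 µM H3K4me3, 25 µM 2-OG, 50 µM Fe(II), 100 µM ascorbate, 0.25 mM NAD⁺, 0.25 U/mL FDH; ΔRFU over 30 min.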
Hits are given with their value; . = inactive. This excerpt belongs to a sample that is enriched for hits.

SMILES	KDM5B inhibitor
COc1ccc(CCc2nc3nccc(-c4ccccn4)n3n2)cc1	.
O=c1c2nc(-c3ccsc3)ccc2ncn1Cc1ccccc1	39.8µM
CCCCCCCCc1ccc(-c2ccc(C(=O)OC(C)C(=O)OC(C)C)cc2)cc1 (stereo not given)	.
CC(=O)c1ccccc1NC(=O)COC(=O)c1cc(=O)c2ccccc2o1	.
CC(SCC(=O)NC(C)(C#N)C1CC1)c1ccc(F)cc1 (stereo not given)	.
Cc1noc2c(NCCc3ccccn3)cc(-c3cccnc3)nc12	.
O=C1CC2(C(=O)Nc3ccccc32)c2sc(C(=O)O)c(-c3ccccc3)c2N1 (stereo not given)	.
O=C(Nc1ccc(Cl)cc1)C1CCN(C(=O)c2ncn3c2COC(c2ccccc2)C3)CC1 (stereo not given)	.
O=C(NCCCc1ccccc1)c1ccc2nccn2c1	35µM
O=C(c1ccncc1)N1CCC(Oc2cccnc2)C1 (stereo not given)	.
COc1ccc(-c2nc(-c3ccccc3)nc3c2CN(C(=O)C2CCCC2)CC3)cc1	.
O=C(NC1CCN(c2cc(-c3ccccc3)[nH]n2)CC1)c1ccc2ncccc2c1	.
Cc1noc(C)c1-c1cc2c(cc(C)n2CCN(C)C)c(Nc2ccn(C)n2)n1	.
O=C(Nc1cccc(C(F)(F)F)c1)c1nc2c(o1)CCN(Cc1ccccc1)CC2	22µM
CC(NC(=O)C1CCCN(c2cnc3nccnc3c2)C1)c1cccnc1 (stereo not given)	.
CN(C)C[C@@H]1CN(c2ccccn2)C[C@H]1NC(=O)c1cccn1C	22.4µM
N#CCCn1c(SCC(=O)N(C2CCCCC2)C2CCS(=O)(=O)C2)nc2ccccc21 (stereo not given)	.
O=C1c2cncnc2OCC(CNC(=O)C2(c3ccccc3)CC2)N1Cc1ccccc1 (stereo not given)	.
Cc1nc(-c2ccccc2)n(Cc2ccccc2Cl)c(=O)c1CCO	.
NC(=O)COc1ccc(C(=O)N[C@@H]2CN(C(=O)NC3CCCCC3)CCC[C@H]2O)cc1	.
COc1ccc(-c2cc3c(=O)n(CCNC(=O)c4ccoc4)ccn3n2)cc1	20µM
COCCNc1ncc(-c2ccc(O)c(OC)c2)c2c1OCC2	35µM
CCCCN1C(=O)c2ccc(C(=O)OCc3csc(Nc4ccc(C)cc4)n3)cc2C1=O	.
COC[C@H]1CCCN1C(=O)CC[C@H]1CNC(=O)[C@@H]2[C@@H](CCN2Cc2ccc(C)cc2)N1C	.
Cc1cc(Cl)ccc1S(=O)(=O)Nc1cccc(NC(N)=O)c1	.
SMILES	KDM5B inhibitor
CCC(C)(C)C1CCC(NC(=O)Cn2nc(C(N)=O)c3ccccc3c2=O)CC1 (stereo not given)	.
COc1ccc(-c2nc(C3CC(=O)N(c4ccc(OC)c(OC)c4)C3)no2)c(C)c1 (stereo not given)	.
Cc1cc2c(c(=O)n1Cc1ccco1)C(C(C)C)C(C#N)=C(N)O2 (stereo not given)	.
COc1ccc(S(=O)(=O)NCc2nc3nc(C)cc(C)n3n2)cc1	.
CC1(C(=O)Nc2ccccc2)CN(Cc2ccccc2)Cc2ccc(N3CCOCC3)nc21 (stereo not given)	13µM
Fc1ccccc1-c1noc(-c2nc(-c3ccc4c(c3)OCO4)no2)n1	25µM
Cc1noc2c(NCC3CCOCC3)cc(-c3ccc(Cl)cc3)nc12	.
CCCc1nc2ccccc2c(C(=O)OCC(=O)NC(=O)NC(C)(C)C)c1CC	.
O=C1CCN(C(=O)c2ccco2)CCCCCCN1	.
O=C(NCCCCc1ccccc1)c1ccncc1	.
COc1ccc(N2CCN(c3ncccc3-c3nc(-c4ccccc4C)no3)CC2)cc1	.
O=C(c1ccccc1)N1CCC2(CC1)C(=O)Nc1ccccc12	.
C=CCn1cc2c3c(cccc31)[C@H](CC(C)C)N[C@H](C(=O)N1CCN(C)CC1)C2	22µM
CCc1nc2ccccc2c(C(=O)OC(C)C(=O)NC(N)=O)c1C (stereo not given)	.
Cc1ncsc1C(=O)N1CCc2c(n(Cc3cccnc3)n(CCc3ccccc3)c2=O)C1	.
COCC(=O)Nc1nc2c(s1)C[C@@H]1[C@](C)(CO)[C@H](O)CC[C@@]1(C)[C@@H]2CC(=O)N1CCC(C)CC1	.
CC1CCc2noc(NC(=O)c3ccc(Cl)cc3)c2C1 (stereo not given)	.
COc1ccccc1-c1cc(C(=O)N2CCCC2)nc2c1cnn2C	79µM
COc1ccc([S+](=O)([O-])c2nnn3c2nc(N2CCC(F)CC2)c2ccccc23)cc1	79µM
Cc1nc2cc(NC(=O)C3CC(=O)N(C4CCCC4)C3)ccc2o1 (stereo not given)	.
COC1C(=O)N(c2cccc(F)c2)C12CCN(C(=O)CCc1c[nH]c3ccccc13)CC2 (stereo not given)	.
COCCN1CC2(CCC1=O)CCN(C(=O)C(C)SC)CC2 (stereo not given)	.
Cc1nnc(-c2cc(-c3cccc(N(C)C)c3)ccn2)n1Cc1ccccc1	.
CN1[C@@H](CCC(=O)N2CCN(c3ccccn3)CC2)CNC(=O)[C@H]2NCC[C@H]21	35µM
CC(C)(C)C(=O)NC(Nc1ccccc1)C(Cl)(Cl)Cl (stereo not given)	.
SMILES	KDM5B inhibitor
Cc1cccc(C(=O)N2CCC(Oc3ncccc3C(N)=O)C2)c1 (stereo not given)	.
CCCC1CCC(c2ccc(C(=O)Nc3ccc(OC)cc3)cc2)CC1 (stereo not given)	.
CC[C@H]1CN(S(=O)(=O)c2ccc(OC)cc2)CC[C@H]1CC(=O)O	.
O=C(O)CS(=O)(=O)Cc1cccc(Br)c1	.
CCc1noc(-c2ccn3c(CNC(=O)Cc4ccc(F)cc4)nnc3c2)n1	.
CN(C)C[C@@H]1CN(Cc2ccncc2)C[C@H]1NC(=O)c1ccc(Cl)cc1	20µM
COC(=O)c1sccc1S(=O)(=O)Nc1ccccc1OC(F)F	.
COC(=O)c1c(C)[nH]c(-c2csc(NC3CC3)n2)c1C	.
COc1cccc(C(=O)Nc2ccc(N3CCN(C(=O)c4ccccc4C)CC3)cc2)c1	.
CCc1nc(CN2CCN(c3ccc(C(F)(F)F)cn3)CC2)c(C)[nH]1	.
COCc1ccc(C(=O)NC(C)c2ccc(F)cc2)cc1 (stereo not given)	.
CCc1cc(-c2ccccc2)nc2ccccc12	.
COc1ccc(C2NC3=NCN(Cc4cccnc4)CN3c3nc4ccccc4n32)cc1OC (stereo not given)	.
O=c1cc(N2CCN(c3cccc(C(F)(F)F)c3)CC2)nc2ccccn12	.
CCCNC(=O)N1CC[C@@H](CC(=O)O)[C@@H](CC2=NCCc3ccc(OC)cc32)C1	40µM
CCOc1ccccc1CNC(=O)CN1CC2CC(C1)[C@H]1CCCC(=O)N1C2 (stereo not given in full)	.
CCC(=O)Nc1ccc(C(=O)N/N=C(\C)C(C)(C)C)cc1	.
Cc1ccc(CNCCC2=CCCCC2)s1	.
CN(Cc1cccnc1)Cc1nc(C2(O)CCN(CC3CCCCC3)CC2)cs1	.
CCC(=O)OC1=C(C(C)=O)N(C)S(=O)(=O)c2ccccc21	.
O=C(c1ccc(C(F)(F)F)cc1)N1CCc2nc(-c3ccc(Cl)cc3)nc(-c3ccccc3)c2C1	.
Cc1oc(-c2ccc(OC(C)C)cc2)nc1Cn1ccn2nc3c(c2c1=O)CCCC3	28.2µM
Cc1ccc(C(=O)N2CCc3nc(C(C)C)nc(-c4ccc(Cl)cc4)c3CC2)cc1	.
CCc1c(C)sc(NC(=O)Cc2ccc(Cl)cc2)c1C#N	.
O=C(Cc1cccs1)NCCc1csc(-c2ccccc2)n1	.
Cc1ccsc1C(=O)NCC1Cn2cccc2C(=O)N1CC(C)C (stereo not given)	.
